CSC inhib = cancer stem cell viability inhibitors, primary screen, luminescence. cancer stem cell-like cells viability. inhibition, % at 7.5 µM. 1.1% of 300,000 active. AID 2717, 2010; in the data active = inhibition above about 75%; inconclusive = no clear call, values can overlap the other calls; tested in HMLE shEcad cells
Shn3 3UTR inh = reduction of Shn3 3'UTR firefly luciferase signal, primary screen, Schnurri-3 inhibitor project, cell-based, Clone20 osteoblasts, set 2 | Clone20 osteoblast Shn3 3'UTR firefly luciferase, 24 h | inhibition, % at 12.5 µM | 0.52% of 360,000 active | AID 588674, 2011;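 active = mean inhibition of at least 75% with every replicate also reaching 75%; inconclusive = mean inhibition at least 75% but some replicate below; inactive = mean inhibition below 75%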;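 note: 0% = median of neutral control wells and 100% = pilot-screen positive control compound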
Mdm2-MdmX inh = inhibitors of human Mdm2-MdmX association, primary screen, cell-based, luminescence, split luciferase, SaOS-2, uHTS | SaOS-2 split-luciferase Mdm2/MdmX complementation | inhibition, % at 8 µM | Protein Mdm4 (Homo sapiens) + E3 ubiquitin-protein ligase Mdm2 (Homo sapiens), … | 3% of 330,000 active | AID 485346, 2010;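 active = inhibition of at least 50% at 8 µM in the primary screen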
Target sequence (O15151 whole entry, looked up): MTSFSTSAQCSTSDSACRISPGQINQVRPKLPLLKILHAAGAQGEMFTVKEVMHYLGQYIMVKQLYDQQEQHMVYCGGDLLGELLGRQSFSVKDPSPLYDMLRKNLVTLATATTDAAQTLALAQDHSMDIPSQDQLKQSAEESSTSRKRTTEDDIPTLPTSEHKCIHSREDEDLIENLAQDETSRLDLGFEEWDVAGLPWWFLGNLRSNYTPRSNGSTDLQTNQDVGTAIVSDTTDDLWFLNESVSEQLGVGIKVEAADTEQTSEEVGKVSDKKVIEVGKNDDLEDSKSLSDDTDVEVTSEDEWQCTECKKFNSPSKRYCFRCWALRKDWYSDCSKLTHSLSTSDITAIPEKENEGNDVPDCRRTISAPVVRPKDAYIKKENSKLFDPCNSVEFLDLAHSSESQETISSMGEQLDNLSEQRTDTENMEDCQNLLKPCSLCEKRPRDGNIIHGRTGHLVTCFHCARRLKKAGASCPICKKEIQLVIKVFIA
Target sequence (Q00987 whole entry, looked up): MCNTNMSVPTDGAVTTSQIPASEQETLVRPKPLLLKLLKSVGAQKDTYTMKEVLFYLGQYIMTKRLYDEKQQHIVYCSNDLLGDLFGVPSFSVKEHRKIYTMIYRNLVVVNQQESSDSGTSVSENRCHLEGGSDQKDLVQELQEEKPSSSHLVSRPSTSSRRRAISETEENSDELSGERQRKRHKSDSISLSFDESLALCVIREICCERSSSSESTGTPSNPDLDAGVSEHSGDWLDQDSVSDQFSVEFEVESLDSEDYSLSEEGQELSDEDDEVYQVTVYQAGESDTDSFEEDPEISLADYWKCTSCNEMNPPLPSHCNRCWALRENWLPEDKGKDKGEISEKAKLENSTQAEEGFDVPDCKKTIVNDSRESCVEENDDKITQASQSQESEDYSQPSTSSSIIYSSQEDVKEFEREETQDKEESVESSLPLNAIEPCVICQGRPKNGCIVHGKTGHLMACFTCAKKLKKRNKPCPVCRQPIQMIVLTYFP
Gli-Sufu block = Gli-Sufu pathway antagonists, primary screen, luciferase luminescence, Sufu-KO-LIGHT cells, uHTS | AID 588413, 2011 | inhibition, % at 5 µM | 0.74% of 340,000 active | Sufu-KO-LIGHT fibroblasts, Gli luciferase reporter luminescence;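 active = inhibition above about 55%, limit read from the data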;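 note: 0% = DMSO-treated cells and 100% = wells with medium but no cells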
PAX8 reporter = inhibitors of PAX8-driven TPO luciferase reporter, primary screen, RMG-I cells, single concentration | SteadyGlo, 24 h | 1.2% of 360,000 active | inhibition, % at 12.6 µM | AID 652154, 2013;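 active = mean replicate inhibition at least 60% with every replicate also reaching 60%; inconclusive = only one of the two criteria is met; inactive = mean below 60% and not all replicates reaching 60%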;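 note: luciferase light reporting Pax8 driven TPO promoter activity; plate controls were median of neutral control wells for no effect and mitoxantrone controls for full effect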
Beta apoptosis = inhibitors of cytokine-induced beta cell apoptosis, primary screen, luminescence | protection from apoptosis, % (test concentration not listed) | INS-1E cytokine-induced death, ATP luminescence, 48 h; percent of positive-control rescue, neutral wells zero | 0.8% of 300,000 active;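 active = Every replicate reaches about 75%, or at least half do and their mean reaches it too, limit read from the data; inconclusive = At least half of replicates reach the limit but their mean does not; inactive = Under half of replicates reach the limit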;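 note: 0% = cytokine-treated negative control wells and 100% = positive control rescue; higher means more ATP so stronger rescue from cytokine killing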
Mdm2 MdmX conf = Mdm2-MdmX complex disruptors, retested hits, confirmation, luminescence, single concentration; shares compounds with Mdm2-MdmX inh; inhibition, % at 8 µM; Mdm2-MdmX binding, luminescent assay; 55% of 10,000 active; in the data active = inhibition above about 40%
FLuc counter = full-length luciferase signal inhibition, confirmation, counter-screen for Mdm2/MdmX interaction inhibitor project, cell-based, single concentration, SaOS-2 | shares compounds with Mdm2-MdmX inh | SaOS-2 full-length luciferase counterscreen, luminescence | inhibition, % at 8 µM | 77% of 6,200 active | AID 504607, 2011;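 active = mean inhibition at 8 µM reaching about 37%, which flags the compound as non-specific, limit read from the data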;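 note: p53-null SaOS-2 cells with luciferase driven by a doxycycline-inducible promoter; compound on cells about two nights before reading with doxycycline added after day one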
Gli-Sufu confirm = Gli-SUFU pathway antagonists, confirmation, single concentration, luciferase luminescence, Sufu-KO-LIGHT cells; inhibition, % at 5 µM; Gli luciferase reporter; 40% of 2,500 active; shares compounds with Gli-Sufu block;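 active = mean inhibition at 5 µM reaching about 45%, limit read from the data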;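 note: plate controls were DMSO-treated cells for no effect and wells lacking cells for full effect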
Gli cytotox = cytotoxicity in Sufu-KO-LIGHT cells, confirmation, cytotoxicity control for Gli-SUFU antagonist project, cell-based, ATP luminescence, single concentration | shares compounds with Gli-Sufu block | cytotoxicity, % at 5 µM | 32% of 2,500 active;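 active = mean cytotoxicity at 5 µM above about 25%, limit read from the data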;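 note: cells exposed to compound overnight for roughly 16 to 18 hours; plate controls were DMSO wells with cells for no effect and medium without cells for full effect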
Wnt3a cs = Wnt3a reporter signal inhibition, confirmation, counter-screen for Gli-SUFU antagonist project, Wnt-LIGHT cells, luminescence, single concentration; 20% of 2,500 active; Wnt3a-driven luciferase reporter; shares compounds with Gli-Sufu block; inhibition, % at 6.25 µM;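 active = mean inhibition above about 25%, limit read from the data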
Numbers without * were called inactive; ? = inconclusive; nt = no result given. This is a sample that favours compounds with a hit; in the whole collection about 4% have one here.

SMILES	CSC inhib	Shn3 3UTR inh	Mdm2-MdmX inh	Gli-Sufu block	PAX8 reporter	Beta apoptosis	Mdm2 MdmX conf	FLuc counter	Gli-Sufu confirm	Gli cytotox	Wnt3a cs
COc1cccc(S(=O)(=O)N[C@@H]2CC[C@H](CCn3cc(-c4ccccc4OC)nn3)O[C@H]2CO)c1	nt	nt	nt	nt	5	nt	nt	nt	nt	nt	nt
COCc1cc(=O)[nH]c(Nc2nc3ccc(C)cc3o2)n1	nt	62	78*	50	nt	80*	8	nt	63*	26*	-133
CCC(C)NC(=O)c1cn(CC)c2cc(N3CCN(C)CC3)c(F)cc2c1=O (stereo not drawn)	29	0	8	1	-8	-6	nt	nt	nt	nt	nt
Cc1ccc(-c2noc(C3CCCN(C(=O)c4ccc(C(C)(C)C)cc4)C3)n2)o1 (stereo not drawn)	nt	10	-17	50	22	4	nt	nt	34	1	-69
Cc1cc2cc(CN(CC3CCCO3)C(=S)Nc3ccccc3)c(=O)[nH]c2cc1C (stereo not drawn)	3	90*	67*	63*	7	9	56*	59*	80*	50*	-1
CN1CCN(C(=O)CCN2C(=O)/C(=C/c3cccc(Br)c3)SC2=S)CC1	53	-65	49	-2	11	-35	nt	nt	nt	nt	nt
C=CCn1c(O)c(N=NC(=S)Nc2cccc(C)c2)c2ccccc21	44	73	61*	53	0	60	55*	33	57*	26*	-22
C[C@@H]1CCCCO[C@@H](CN(C)CC2CCCCC2)[C@H](C)CN([C@@H](C)CO)C(=O)c2cc(NS(=O)(=O)c3ccc(Cl)cc3)ccc2O1	nt	nt	nt	nt	12	nt	nt	nt	nt	nt	nt
Cc1cc(C(=O)COC(=O)c2ccc(NC(=O)CC#N)cc2)c(C)n1CC(F)(F)F	nt	-120	nt	nt	-59	nt	nt	nt	nt	nt	nt
O=[N+]([O-])c1ccc(O)c(-c2nc(-c3ccccc3)c(-c3cccs3)[nH]2)c1	100*	0	85*	52	nt	49	89*	49*	70*	11	67*
CCOc1ccccc1NC(=O)C(=O)N/N=C/c1cc(Br)ccc1O	-5	91*	76*	56*	15	88*	83*	39*	63*	39*	59*
COc1cccc(/C=N/NC(=O)C(=O)Nc2ccccc2OC(F)(F)C(F)F)c1O	108*	83	62*	80*	47	82*	75*	22	72*	47*	66*
COc1ccc(-c2cn(-c3ccc(OC)cc3)c3[n+]2-c2ccccc2CC3)cc1	35	?	57*	88*	92*	132*	37	nt	91*	46*	26*
Cc1ccc(C)c(OCC(O)CN2CCC(CN3C(=O)c4cccc5cccc(c45)C3=O)CC2)c1 (stereo not drawn)	33	69	60*	51	-4	67	33	nt	33	13	28*
COc1ccc(S(=O)(=O)N(C)C[C@@H]2OCCCC[C@H](C)Oc3ccc(NS(=O)(=O)c4ccc(F)cc4)cc3C(=O)N([C@@H](C)CO)C[C@H]2C)cc1	nt	nt	nt	nt	-14	nt	nt	nt	nt	nt	nt
CCC(=O)N[C@@H]1CC[C@H](CC(=O)NCc2ccccc2OC)O[C@@H]1CO	nt	nt	nt	nt	-27	nt	nt	nt	nt	nt	nt
CCCCNc1c(-c2ccc(OC)c(Sc3ccc(OC)cc3)c2)nc2ccccn12	101*	?	94*	54	nt	nt	40	65*	57*	26*	3
N#C[C@@H]1[C@@H](c2ccc(-c3ccncc3)cc2)[C@@H](CO)N1C(=O)C1CCC1	nt	nt	nt	nt	-2	nt	nt	nt	nt	nt	nt
CC(C)(C)c1ccccc1NC(=O)c1ccc2c(c1)SC1=NS(=O)(=O)CCN12	-7	9	7	-6	16	2	nt	nt	nt	nt	nt
COc1cccc(/C=N/Nc2ncnc3c2ncn3Cc2ccccc2)c1O	-12	90*	82*	51	52	nt	82*	63*	78*	32*	69*
COc1ccc2c(c1)N(C)/C(=C/c1cccc[n+]1C)S2	37	83	72*	80*	49	105*	35	64*	84*	36*	29*
Cc1onc(-c2ccccc2Cl)c1C(=O)O/N=C(\N)c1cccc([N+](=O)[O-])c1	nt	8	nt	nt	35	nt	nt	nt	nt	nt	nt
Cc1oc(-c2ccccc2Cl)nc1CSCC(=O)NC1CCCC1	-4	-1	31	7	25	-2	nt	nt	nt	nt	nt
Cc1[nH]c2ccccc2c1/C=C/c1nc2ccccc2c(=O)n1-c1cccc([N+](=O)[O-])c1	nt	1	70*	50	8	3	17	nt	20	8	-8
Cc1noc(C)c1NC(=O)N(C)C[C@H]1Oc2ccc(NC(=O)Nc3cccc4ccccc34)cc2C(=O)N([C@@H](C)CO)C[C@@H]1C	nt	nt	nt	nt	9	nt	nt	nt	nt	nt	nt
SMILES	CSC inhib	Shn3 3UTR inh	Mdm2-MdmX inh	Gli-Sufu block	PAX8 reporter	Beta apoptosis	Mdm2 MdmX conf	FLuc counter	Gli-Sufu confirm	Gli cytotox	Wnt3a cs
Cc1[nH]n(-c2ccccc2)c(=O)c1N=Nc1ccccc1O	nt	85*	59*	55	66*	nt	58*	42*	55*	34*	74*
CNC[C@H]1Oc2ccc(NC(=O)Nc3ccc4c(c3)OCO4)cc2C(=O)N([C@@H](C)CO)C[C@H]1C	nt	nt	nt	nt	4	nt	nt	nt	nt	nt	nt
CN(C(=O)COc1ccccc1C(=O)NCCOc1ccccc1)c1ccccc1	49	94*	85*	69*	74*	37	96*	41*	66*	43*	1
O=C1C=C(c2ccc3cc[nH]c3c2)C[C@@H](c2ccc3c(c2)OCO3)C1	49	-2	57*	59*	nt	12	57*	53*	32	14	-59
COc1ccc(/C=C2\SC(=S)N(CCCC(=O)N3CCCCC3CCO)C2=O)cc1 (stereo not drawn)	-12	8	64*	66*	75*	-21	22	nt	25	13	17
Cc1nn(-c2ccccc2)c(C)c1/C=N/NC(=O)c1cc(-c2cccs2)[nH]n1	60	13	70*	50	42	37	56*	78*	61*	60*	-62

Compound activity deposited in PubChem BioAssay by several laboratories.
